# CRFR2-BP ag = agonists of human CRF-binding protein/CRF-R2 receptor complex; activation, % at 13.2 µM; 350,000 compounds, 0.46% hits; HEK293 CRF-R2/CRF-BP, calcium dye fluorescence (FLIPR); percent of saturating CRF peptide response;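 active = activation of at least 50%, plus an integration ratio under a set limit after plate pattern correction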;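 also: plate controls were neutral control wells without compound for no effect and CRF at EC100 for full effect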
# cardiac RTF act = increases calcium sensitivity of human cardiac regulated thin filaments; activation, % at 7.2 µM; IANBD-labeled TnC RTF fluorescence at EC20 calcium; 0% EC20 calcium, 100% full calcium; AID 493008; 340,000 compounds, 0.24% hits;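 active = activation above the mean over all tested compounds plus 3 SD, cut at about 30% in these data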;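 also: rise in fluorescence read as greater calcium sensitivity of cardiac thin filaments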
# CRFBP-R2 block = CRF-BP/CRF-R2 complex antagonism. HEK293 CRF-R2/CRF-BP, CRF-induced calcium fluorescence. inhibition, % at 11.8 µM. 350,000 compounds, 0.59% hits;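 active = inhibition of the ligand-induced calcium signal above about 50% at the single tested concentration, limit read from the data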
# Cardiac RTF inh = cardiac RTF calcium desensitization | P19429+P45379 | IANBD-labeled cardiac RTF, Ca2+ fluorescence | inhibition, % at 7.15 µM | 340,000 compounds, 0.12% hits;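 active = inhibition above the mean inhibition of all tested compounds plus 3 SD, cut at about 17% in these data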;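 also: assay run at fixed EC70 calcium of 1.6 mM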
# Starred values were filed as active, the others as inactive; i = inactive; / = not tested or not shown; + = active, no number. This is a sample that favours compounds with a hit; in the whole collection about 1.3% have one here.
SMILES,CRFR2-BP ag,cardiac RTF act,CRFBP-R2 block,Cardiac RTF inh
CCOc1ccc(N=c2scc(-c3ccc(OC)cc3)n2CCO)cc1,0,2,80*,-11
O=C(NC1CC1)C1CCCN1C(=O)NC1CCCCC1 (stereo not given),-2,-2,5,2
O=c1cc(C(F)(F)F)[nH]c2c(C(F)(F)F)cccc12,54*,-5,33,-13
CCOc1ccc(-n2c(SCc3ccc([N+](=O)[O-])cc3)nnc2-c2ccc(OC)cc2)cc1,-1,-5,53*,4
Nc1ccc2cc3[nH]c4cc(N)ccc4c3nc2c1,175*,+,-130,i
Cc1n[nH]c(=O)n1-c1ccc(OCc2ccccc2)cc1,0,-1,9,0
CCN(CC)c1ccc(S(=O)(=O)N2CCOCC2)cc1NC(=O)CSc1nncs1,-1,-8,0,-9
Clc1ccc(-c2nnc(NCc3ccccc3)c3ccccc23)cc1,-2,-2,52*,-17
Cc1ccccc1-n1c(=O)cc(N2CCc3ccccc32)[nH]c1=O,3,1,11,-2
COc1ccc2ccccc2c1CNCCCN1CCOCC1,-2,-1,67*,-9
CCn1c2ccc(F)cc2c2nnc(SCCN3CCCCC3)nc21,-3,-2,-4,-4
O=S(=O)(NC1CCCC1)c1ccc(S(=O)(=O)NC2CCCC2)cc1,56*,2,-71,-15
CC(C)CN1CCN(Cc2cccc3ncccc23)CC1CCO (stereo not given),-1,2,-4,-1
COCC(=O)N1CCCC(C(=O)c2ccc(-c3ccccc3)c(F)c2)C1 (stereo not given),-2,4,4,3
COc1ccc(C2=Nn3c(nnc3-c3ccco3)SC2)cc1,-6,0,68*,-5
COC(=O)C1CCN(C(=O)CC(NC(=O)C(F)(F)F)c2cccs2)CC1 (stereo not given),-1,1,9,-5
O=C1NC(Cc2c[nH]c3ccccc23)C(=O)N1Cc1cccc2ccccc12 (stereo not given),1,-3,51*,3
Cc1ccc(S(=O)(=O)N2CCCOC2CNC(=O)C(=O)NCc2ccc3c(c2)OCO3)cc1 (stereo not given),1,-1,1,1
CCN(C(=O)CSc1cc(-c2ccccc2)c2ccc(OC)cc2n1)C1CCS(=O)(=O)C1 (stereo not given),42,-1,-67,-3
COc1ccc(C(=O)NCC(=O)N2CCN(C(=O)c3ccco3)CC2)cc1,316*,-2,-286,2
Oc1ccccc1-c1cc(C(F)(F)C(F)F)nc(-c2ccccc2)n1,2,-3,-78,0
COc1ccc(/C=c2\s/c(=C/C(=O)c3ccc(C)cc3)[nH]c2=O)cc1OC,182*,30*,-227,-42
NC(=O)c1ccc(C2SCC(=O)N2Cc2ccccc2)cc1 (stereo not given),-2,3,78*,-4
Cc1ccc(N(C)C(=O)CCS(=O)(=O)c2ccc3c(c2)oc(=O)n3C)cc1,-1,-3,15,5
O=C(Cn1cc(C(F)(F)F)cc(Cl)c1=O)NCc1ccc(F)cc1,-1,-3,13,-12
SMILES,CRFR2-BP ag,cardiac RTF act,CRFBP-R2 block,Cardiac RTF inh
Cc1ccc(C2=CC(c3ccccc3)n3ncnc3N2)cc1 (stereo not given),20,11,0,-15
O=C1CC(c2ccc(Cl)cc2)SC(N(c2ccccc2)c2ccccc2)=N1 (stereo not given),0,6,114*,3
CCn1ncc(S(=O)(=O)NCc2ccccc2Cl)c1C,3,-4,-6,-8
CN(C)c1ccc(/C=C/C(=O)c2cccnc2)cc1,120*,4,-59,-20
C=CCN1C(c2cccc(C(F)(F)F)c2)=CS/C1=C(/C#N)c1nnc(N2CCOCC2)n1-c1ccccc1,108*,8,-2,-2
C[C@H](CO)N1C[C@H](C)[C@@H](CN(C)S(=O)(=O)c2ccccc2F)Oc2ncc(Br)cc2C1=O,1,/,0,/
Cc1ccc(S(=O)(=O)N(CC(=O)NCc2ccco2)Cc2ccccc2F)cc1,-2,-1,89*,-10
O=C(NCc1cccnc1)NC1CC(=O)N(c2ccc3c(c2)OCCO3)C1 (stereo not given),-2,-1,0,2
COC(=O)c1sccc1NC(=O)Cn1nnc(-c2ccccc2C)n1,-1,-1,10,-7
O=c1oc2cc(O)c(Cl)cc2c2ccccc12,1,5,13,-5

# High-throughput results: PubChem, several laboratories
